Screening results from PubChem.
Sampled rows, rich in hits. Any-hit rate of the full collection: about 19%.
HT1080-NT tox = kills 2HG-producing HT-1080-NT fibrosarcoma cells; 1.6% of 360,000 active; Potency, µM (titrated, usually from 46.1 µM), actives largely listed as cytotoxic; AID 686970; HT-1080-NT fibrosarcoma viability, CellTiter-Glo ATP luminescence, 48 h;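 note: NT is the 2HG producing partner of a matched IDH1 knockdown line; nearly all actives have a fitted effect of over 55% in size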
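Read-out is CellTiter-Glo luminescence after 10 minutes at room temperature, following 48 hours' compound treatment of HT-1080-NT cells (750 cells/well, RPMI, 5% FBS, 37 degrees C).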
HT1080 IDH1KD tx = toxicity to HT-1080 IDH1 knockdown cells (counter line) | Potency, µM (doses to about 46.1 µM), most hits filed as cytotoxic | HT-1080 IDH1 knockdown viability, ATP luminescence, 48 h | 2% of 360,000 active
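In this qHTS, HT-1080 cells depleted of IDH1 are exposed for 48 h at 37 °C to compound titrations. Toxicity is scored from CellTiter-Glo luminescence, with DMSO as full viability and medium alone as none.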
uPA generation = cell surface uPA generation inhibition | AID 540303 | Potency, µM (series often up to 38.3 µM), usual class: inhibitors | 0.31% of 330,000 active | cell surface uPA generation assay, qHTS; active = well fitted inhibition curve with a large enough effect; inconclusive = small, poorly fitted or top-dose-only effect; inactive = no such curve, though single readings can be large or run the other way; tested in mouse RAW 264.7 cells; note: nearly all actives have a fitted effect of over 55% in size
TDP1 cell CPT = DT40-hTDP1 cell growth loss with CPT | chicken DT40 Tdp1-/-;hTDP1 cells + 20 nM CPT, ATP luminescence, 48 h | Potency, µM (top dose mostly 46.2 µM), hits mostly inhibitors | 12% of 420,000 active; note: nearly all actives have a fitted effect of over 55% in size
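Cell growth measured by CellTiter-Glo luminescence after a minimum 48 h, 37 C compound exposure with 20 nM CPT in Tdp1-knockout DT40 cells stably expressing hTDP1, seeded 400/well; qHTS titration format.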
IL1B secr inh = inflammasome signaling inhibition, IL-1 beta readout; THP-1 LPS/ATP IL-1B secretion, AlphaLISA, 16 h; stronger effect = lower value; activity change, % at 57.5 µM; 4.7% of 360,000 active; AID 743279; in the data active = activity change below about -50%; inconclusive = mostly about -30% to -49%
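THP-1 cells pretreated 1 hr with compounds (up to 57.5 uM final), then stimulated with LPS (250 ng/mL final) plus ATP (1.25 mM final); secreted IL-1B measured by AlphaLISA after 16 hr, decreased signal indicating inhibition.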
DT40 TDP1 no CPT = qHTS for Inhibitors of human tyrosyl-DNA phosphodiesterase 1 (TDP1): qHTS in cells in absence of CPT; DT40 Tdp1-/- hTDP1 cells, no CPT, ATP luminescence, 48 h; Potency, µM (series often up to 46.2 µM), most hits filed as inhibitors; 15% of 420,000 active; AID 686978, 2013; note: nearly all actives have a fitted effect of over 55% in size
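Camptothecin absent (DMSO only). Human TDP1-complemented DT40 knockout cells, 400 cells/well, 37 °C for minimum 48 hr; ATP measured via CellTiter-Glo, 30 min dark incubation, luminescence.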
Large screens that a line does not name were inactive. Unless noted, calls come from the whole dose curve; as a rule, active = well fitted curve in the direction sought with a large enough effect; inconclusive = small, poorly fitted or top-dose-only effect, or another doubt; inactive = no such curve, though single readings can be large; an effect the other way counts as inactive or inconclusive.

CCOc1ccc(C(=O)n2cc(C(=O)OC)c3ccccc32)cc1	HT1080 IDH1KD tx inconclusive, TDP1 cell CPT inconclusive, DT40 TDP1 no CPT 13µM
CCc1ccc(C2CC(=O)N(c3cccc(C(F)(F)F)c3)C3=C2C(=O)OC3)cc1 (configuration not stated)	none (no result: HT1080-NT tox, HT1080 IDH1KD tx, uPA generation, IL1B secr inh)
Cc1ccc(-c2nc3cc(C)c(Br)c(C)n3c2Cc2ccsc2)cc1	HT1080 IDH1KD tx inconclusive, TDP1 cell CPT 5.17µM, DT40 TDP1 no CPT 7.31µM (no result: uPA generation)
CCOC(=O)N1CCC(N2C(=O)c3ccccc3C2Nc2ccc(C)cc2)CC1 (configuration not stated)	TDP1 cell CPT inconclusive, DT40 TDP1 no CPT inconclusive
CCOC(=O)c1c(-c2ccc(-c3ccccc3)cc2)csc1NC(=O)c1cccc(N2C(=O)CCC2=O)c1	TDP1 cell CPT 8.2µM, DT40 TDP1 no CPT 6.5µM
C#CCNCCS(=O)(=O)N(Cc1ccc(Br)cc1)[C@@H](CC(C)C)C(=O)O	none
CCOC(=O)C1(CCOC)CCN(Cc2cnc(-c3cccc(C)c3)nc2)CC1	TDP1 cell CPT inconclusive, DT40 TDP1 no CPT 16µM
CC(C)(C)c1ccc(S(=O)(=O)c2cnc(SCC(=O)Nc3ccc4c(c3)OCCO4)[nH]c2=O)cc1	none (no result: HT1080-NT tox, HT1080 IDH1KD tx, uPA generation, IL1B secr inh)
Cc1cc(C(=O)N(Cc2cc3cc4c(cc3nc2N2CCOCC2)CCC4)CC2CCCO2)c(=O)[nH]c1C (configuration not stated)	none (no result: HT1080-NT tox, HT1080 IDH1KD tx, uPA generation, IL1B secr inh)
CC(=O)[C@H]1[C@H]([C@H](O)[C@H](O)CO)O[C@](O)(C(=O)O)C[C@@H]1O	none
COCc1ccc(C(=O)N2CCCC(Nc3ccc(C(C)C)cc3)C2)o1 (configuration not stated)	TDP1 cell CPT inconclusive, DT40 TDP1 no CPT 18µM
CCOC(=O)c1c(-c2ccc(F)cc2)csc1NC(=O)CCN1CCOCC1	TDP1 cell CPT inconclusive, DT40 TDP1 no CPT 21µM
Cc1ccc2[nH]c(O)c(N=Nc3ccccc3[N+](=O)[O-])c2c1	TDP1 cell CPT 8.2µM, DT40 TDP1 no CPT 5.8µM
O=C(CN1CCC(n2nnc3cc(C(F)(F)F)ccc32)CC1)Nc1ccc2c(c1)OCCO2	HT1080 IDH1KD tx inconclusive, TDP1 cell CPT inconclusive, DT40 TDP1 no CPT inconclusive
COc1ccc(CCN2CC(C(=O)NCCc3ccccn3)CCC2=O)cc1 (configuration not stated)	none
CC(C)(C)NC(=O)C(c1ccc(Cl)cc1)N(Cc1ccco1)C(=O)CCl (configuration not stated)	TDP1 cell CPT 4.61µM, IL1B secr inh inconclusive, DT40 TDP1 no CPT 2.91µM
O=C(CN1Cc2ccccc2OC(c2ccccc2)C1)NCc1cccnc1 (configuration not stated)	DT40 TDP1 no CPT inconclusive (no result: HT1080-NT tox, HT1080 IDH1KD tx, uPA generation, IL1B secr inh)
CC(C)(C)c1ccc(-c2nc(NC(=O)CSc3ncnc4sc5c(c34)CCCC5)ns2)cc1	TDP1 cell CPT inconclusive, DT40 TDP1 no CPT 4.1µM (no result: HT1080-NT tox, HT1080 IDH1KD tx, uPA generation, IL1B secr inh)
CC1=C(C(=O)N(C(C)C)C(C)C)CC(CC(=O)NCc2cccc3ccccc23)C(=O)N1CCC1=CCCCC1 (configuration not stated)	HT1080-NT tox inconclusive, HT1080 IDH1KD tx inconclusive, TDP1 cell CPT inconclusive, IL1B secr inh -80, DT40 TDP1 no CPT inconclusive (no result: uPA generation)
Cc1ccc(N(Cc2cc3cc(C)ccc3[nH]c2=O)S(=O)(=O)c2ccccc2)cc1	TDP1 cell CPT 23.1µM, DT40 TDP1 no CPT 14.6µM
CCOC(=O)C1(CCOc2ccccc2)CCN(Cc2ccc(OC)c(O)c2)CC1	TDP1 cell CPT 16µM, IL1B secr inh -52, DT40 TDP1 no CPT inconclusive
Cc1[nH]c2ccccc2c1C(=O)CSc1ccc(Cl)cc1	TDP1 cell CPT 23µM, DT40 TDP1 no CPT inconclusive
CC(C)c1ccc(OCC(=O)NNC(=S)NC(=O)c2cccs2)c(Br)c1	TDP1 cell CPT 18µM, DT40 TDP1 no CPT 23µM
CC1(CCc2ccccc2)NC(=O)N(CC(=O)Nc2ccc(OC(F)F)cc2)C1=O (configuration not stated)	IL1B secr inh inconclusive
CCOc1ccccc1NCc1nnc2n1CCCCC2	none (no result: HT1080-NT tox, HT1080 IDH1KD tx, uPA generation, IL1B secr inh)
CCOC(=O)C(=CNc1ccc(Cl)cn1)C(=O)OCC	DT40 TDP1 no CPT inconclusive
Cc1cccc(CCNC(=O)CCc2c(C)nc3c(-c4ccc(F)cc4)c(C)nn3c2C)c1	TDP1 cell CPT inconclusive, DT40 TDP1 no CPT 9.2µM (no result: HT1080-NT tox, HT1080 IDH1KD tx, uPA generation, IL1B secr inh)
CCOc1ccccc1NC(=O)c1nnn(CC(=O)Nc2ccccc2CC)c1N	none (no result: HT1080-NT tox, HT1080 IDH1KD tx, uPA generation, IL1B secr inh)
